{"source": "PubChem BioAssay (Tox21)", "note": "Results filed as inconclusive are left out. The source made the active and inactive calls. Calls come from the whole dose curve; as a rule, active = well fitted cell-killing curve with a large enough effect in the repeat runs; inconclusive = weak or mixed curves, or effect the other way; inactive = no such curve, though single readings can be large or run the other way. % is set by controls: 0 for no effect and ±100 for the full control effect.", "data": [{"assay": "qHTS assay to identify small molecule antagonists of the vitamin D receptor (VDR) signaling pathway - cell viability counter screen (AID 743225); note: nearly all actives have a fitted effect of over 50% in size", "conditions": "VDR-bla HEK293T viability, CellTiter-Glo luminescence, 16 h; series mostly up to 61 µM", "from_the_text": "U.S. Tox21 Program National Center for Advancing Translational Sciences [NCATS] NIH Chemical Genomics Center [NCGC] U.S. Environmental Protection Agency [EPA] National Institutes of Environmental Health Sciences [NIEHS] National Toxicology Program [NTP] U.S. Food and Drug Administration [FDA] Tox21 Assay Overview: The vitamin D receptor (VDR), a member of nuclear hormone receptor superfamily, plays a critical role in calcium homeostasis and bone metabolism. It is also involved in cell differentiation and growth, and thrombogenicity. To identify the compounds that inhibit VDR signaling, the VDR-UAS-bla HEK 293T cell line (Invitrogen, Carlsbad, CA, USA) containing a beta-lactamase reporter gene under the control of an upstream activator sequence (UAS) was used to screen the Tox21 10K compound library. The cytotoxicity of the Tox21 compound library against the VDR-bla cell line was tested in parallel by measuring the cell viability using CellTiter-Glo assay (Promega, Madison, WI) in the same wells.\nTox21 Assay Protocol Summary: VDR-bla cells were dispensed at 2,000 cells/5 uL of assay medium per well into black wall/clear-bottom 1536-well plates using a Multidrop Combi (Thermo Fisher Scientific, Waltham, MA) dispenser. After the assay plates were incubated at a 37C and 5% CO2 for 4 h, 23 nL of compounds dissolved in DMSO, positive controls or DMSO only was transferred to the assay plate by a Pintool station (Kalypsys, San Diego, CA), followed by addition of 1 uL of 1-alpha, 25-Dihydroxy Vitamin D3 (3 nM, final concentration in the wells) using a Bioraptr Flying Reagent Dispenser (FRD) workstation (Beckman Coulter, Indianapolis, IN). The plates were incubated at 37C and 5% CO2 for 16 h, and then 1 uL of LiveBLAzerTM B/G FRET substrate was added using a Bioraptr FRD. The plates were incubated at room temperature for 2 h and fluorescence intensity was measured by an Envision plate reader (PerkinElmer, Shelton, CT). For cell viability readout that measures cytotoxicity, 3 ul/well of CellTiter-Glo reagent was added into the assay plates using a Bioraptr FRD. After 30 min incubation at room temperature, the luminescence intensity in the plates was measured using a ViewLux plate reader (PerkinElmer).", "values": [{"compound": "O=C(O)c1ccccc1[N+](=O)[O-]", "outcome": "inactive"}, {"compound": "O=C(O)c1ccc(O)c(O)c1", "outcome": "inactive"}, {"compound": "CC1(C)CC(=O)CC(C)(C)N1", "outcome": "inactive"}, {"compound": "Nc1ccc(C(=O)Oc2ccccc2)c(O)c1", "outcome": "inactive"}, {"compound": "COc1ccc(/C(C)=C/C(=O)O)c(OC)c1", "outcome": "inactive"}, {"compound": "CCCc1nc(C)c2c(=O)[nH]c(-c3cc(S(=O)(=O)N4CCN(CC)CC4)ccc3OCC)nn12", "outcome": "inactive"}, {"compound": "CC(C(=O)O)c1ccc2c(c1)Cc1cccnc1O2", "note": "(stereo not given)", "outcome": "inactive"}, {"compound": "O=C1OC(=O)C2CC=CCC12", "note": "(stereo not given)", "outcome": "inactive"}, {"compound": "C[C@H](N)C(=O)N[C@@H](C)C(=O)NC1[C@H]2CN(c3nc4c(cc3F)c(=O)c(C(=O)O)cn4-c3ccc(F)cc3F)C[C@@H]12", "note": "(stereo not given in full)", "outcome": "inactive"}, {"compound": "Nc1ccc(-c2ccc(F)cc2)cc1", "outcome": "inactive"}, {"compound": "CNc1ccccc1", "outcome": "inactive"}, {"compound": "O=C(O)c1cc(C(=O)O)c(C(=O)O)cc1C(=O)O", "outcome": "inactive"}, {"compound": "OCCc1ccncc1", "outcome": "inactive"}, {"compound": "CCc1ccc(C(=O)C(C)CN2CCCCC2)cc1", "note": "(stereo not given)", "outcome": "inactive"}, {"compound": "O=C1CCCN1CCO", "outcome": "inactive"}, {"compound": "CC1(C)C(=O)NC(=O)N1CO", "outcome": "inactive"}, {"compound": "CCCC(=O)OCCC(C)C", "outcome": "inactive"}, {"compound": "COc1ccc(C(=O)Nc2ccccc2)cc1[N+](=O)[O-]", "outcome": "inactive"}, {"compound": "c1ccc(-c2ccc(-c3ccccc3)cc2)cc1", "outcome": "inactive"}, {"compound": "CC(C)(C)c1ccc(CCC=O)cc1", "outcome": "inactive"}, {"compound": "N#CCCCC(C#N)CCC#N", "note": "(stereo not given)", "outcome": "inactive"}, {"compound": "COc1ccc(/C=C/S(=O)(=O)NC(=O)c2ccc(C)cc2Cl)cc1", "outcome": "inactive"}, {"compound": "O=C(C1CCCCC1)N1CC(=O)N2CCCc3ccccc3C2C1", "note": "(stereo not given)", "outcome": "inactive"}, {"compound": "Clc1nc2ccccc2nc1Cl", "outcome": "inactive"}, {"compound": "CCCCCCC/C=C/C=O", "outcome": "inactive"}, {"compound": "CC(C)=CCCC(C)C=O", "note": "(stereo not given)", "outcome": "inactive"}, {"compound": "CC(C)=CCC[C@H](C)CCO", "outcome": "inactive"}, {"compound": "OCCCO", "outcome": "inactive"}, {"compound": "CCCCCCCCCCCCSC#N", "outcome": "inactive"}, {"compound": "CO[C@@H]1COCC[C@@H]1N[C@@H]1CC[C@@](C(=O)N2CCc3ncc(C(F)(F)F)cc3C2)(C(C)C)C1", "outcome": "inactive"}, {"compound": "CCCCCCCCC(=O)OCC(C)OC(=O)CCCCCCCC", "note": "(stereo not given)", "outcome": "inactive"}, {"compound": "FC1(F)C(F)(F)C(F)(F)C2(F)C(F)(C1(F)F)C(F)(F)C(F)(F)C1(F)C(F)(F)C(F)(F)C(F)(F)C(F)(F)C12F", "note": "(stereo not given)", "outcome": "inactive"}, {"compound": "Cc1cc(SC2=C(O)C[C@@](CCc3ccc(N)cc3)(C(C)C)OC2=O)c(C(C)(C)C)cc1CO", "outcome": "inactive"}, {"compound": "O=C(c1ccc(Cl)cc1)c1ccc(Cl)cc1", "outcome": "inactive"}, {"compound": "O=C(O)CCc1nc2ccccc2[nH]1", "outcome": "inactive"}, {"compound": "CCCCCCCCCCCCCCCCC(=O)O", "outcome": "inactive"}, {"compound": "Cc1cc(C)c(C)c(O)c1", "outcome": "inactive"}, {"compound": "CCCCCCCCCCCCCCCCCCCl", "viability change, negative = cytotoxic": "-10.5% [at 6.95 µM] (inactive)"}, {"compound": "C/C(=C(\\CCO)SS/C(CCO)=C(\\C)N(C=O)Cc1cnc(C)nc1N)N(C=O)Cc1cnc(C)nc1N", "outcome": "inactive"}, {"compound": "CC(=O)Oc1cccc2c1C(=O)c1c(OC(C)=O)cc(C(=O)O)cc1C2=O", "outcome": "inactive"}]}]}
